# Compound activity: PubChem, Broad Institute
# This is a sample that favours compounds with a hit; in the whole collection about 2.8% have one here.
# PAX8 inh HTS = PAX8 transcriptional activity inhibition | RMG-I TPO-luciferase reporter, SteadyGlo, 24 h | inhibition, % at 12.6 µM | 1.2% of 360,000 active | AID 652154;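 active = mean replicate inhibition at least 60% with every replicate also reaching 60%; inconclusive = only one of the two criteria is met; inactive = mean below 60% and not all replicates reaching 60%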;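 also: luciferase light reporting Pax8 driven TPO promoter activity; plate controls were median of neutral control wells for no effect and mitoxantrone controls for full effect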
# Glyco luc inh = N-linked glycosylation inhibition | 0.23% of 360,000 active | D54 ERlucT glycosylation luciferase reporter, 24 h; percent of 100 nM tunicamycin response | reporter increase, % at 12.5 µM;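 active = mean luciferase reporter signal, scaled so untreated is 0 and the glycosylation-blocking control 100, at or above a set limit in every replicate; inconclusive = mean reaches the limit but not every replicate does; inactive = mean below the limit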;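 also: luciferase carries N-glycosylation sites so blocking glycosylation raises the light; 0% = median of neutral control wells and 100% = median of 100 nM tunicamycin wells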
# NSD2 inh = NSD2 (human) methyltransferase inhibition. O96028. NSD2 peptide methylation, AlphaScreen, 120 min. inhibition, % at 12.5 µM. 0.54% of 310,000 active; in the data active = inhibition above about 50%
# LMP1 NFkB inh = inhibitors of Epstein-Barr LMP1-induced NF-kappaB reporter. LMP1-induced NF-kappaB luciferase reporter cells, luminescence. inhibition, % at 12.5 µM. 0.69% of 350,000 active; in the data active = inhibition above about 41%; inconclusive = no clear call, values can overlap the other calls;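 also: 0% = neutral control wells and 100% = reference inhibitor control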
# Shn3 inh set2 = inhibitors of Schnurri-3 3'UTR reporter in osteoblasts; inhibition, % at 12.5 µM; 0.52% of 360,000 active; AID 588674; Clone20 osteoblast Shn3 3'UTR firefly luciferase, 24 h;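 active = mean inhibition of at least 75% with every replicate also reaching 75%; inconclusive = mean inhibition at least 75% but some replicate below; inactive = mean inhibition below 75%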;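 also: 0% = median of neutral control wells and 100% = pilot-screen positive control compound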
# Env fusion inh = blocks HIV Env-driven cell-cell fusion | HeLa-JRFL Env/CEM21 cell fusion, luciferase | inhibition, % at 12.3 µM | 1.1% of 360,000 active | AID 651610;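 active = mean replicate inhibition score of at least 50 and every replicate individually at or above 50; inconclusive = only one of the two criteria met; inactive = mean below 50 and not all replicates reaching 50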;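 also: 0% = plate neutral controls and 100% = maraviroc near 300 nM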
# Starred values were filed as active, the others as inactive; ? = inconclusive; / = not tested or not shown; ! = not confirmed by another sample; [ ] = another dose, or the depositor's remark.
SMILES,PAX8 inh HTS,Glyco luc inh,NSD2 inh,LMP1 NFkB inh,Shn3 inh set2,Env fusion inh
CCOc1ccccc1CNC(=O)CCn1ccc2cc(S(=O)(=O)N3CCCCC3)ccc21,14,-3,1,-4,30,62*
COc1ccc(OCc2cccc(C(=O)NN)c2)cc1,46,-8,-2,62*,21,11
O=C(C=Cc1cccc(O)c1)c1ccccc1O,-52,23,-1,19,-8,-17
O=C(N/N=C/c1ccccc1O)C(=O)N1CCCCCC1,4,-1,-3,-7,14,2
C[C@@H]1CN([C@@H](C)CO)S(=O)(=O)c2ccc(C3=CCCCC3)cc2O[C@@H]1CN(C)S(=O)(=O)c1ccc(F)cc1,/,/,/,/,/,62*[16.7 µM]
N=C(N)SCP(=O)(c1ccccc1)c1ccccc1,8,2,3,54*,-4,-15
CO[C@@H]1CN(C)C(=O)c2ccc(NC(=O)C3CC3)cc2OC[C@@H](C)N(C(=O)Cc2ccccn2)C[C@@H]1C,-17,/,/,/,/,/
O=C(Nc1ccc2c(c1)OCO2)N[C@@H]1CC[C@@H](CC(=O)N2CCN(c3ccccc3)CC2)O[C@@H]1CO,5,/,/,/,/,-12[16.7 µM]
COc1ccc(-c2oc3ncnc(NCCN4CCOCC4)c3c2-c2ccc(OC)cc2)cc1,/,-7,/,48*,66,/
Cc1noc(C)c1NC(=O)Nc1ccc2c(c1)C(=O)N([C@@H](C)CO)C[C@@H](C)[C@@H](CN(C)C(=O)Nc1cccc3ccccc13)OCCCC[C@@H](C)O2,-30,/,/,/,/,1[16.7 µM]
O=C(Nc1cc(F)ccc1F)N1CC(=O)N2[C@H](C1)[C@@H](c1ccc(C#CC3CCCC3)cc1)[C@@H]2CO,12,/,/,/,/,/
CC(C)c1ccc2c(c1)[C@H]1OCC[C@H]1[C@@H](c1cccs1)N2,-10,2,0,10,19,59*
CCCN1[C@H](C(=O)NCC(F)(F)F)[C@@H](CO)[C@@H]2Cn3c(ccc(-c4ccccc4)c3=O)[C@@H]21,5,/,/,/,/,/
Cc1c(O)cc2c(c1O)C(=O)CC(c1ccccc1)O2 (stereo not given),/,43*,/,9,26,/
C[C@@H]1CN([C@H](C)CO)C(=O)c2cc(NS(=O)(=O)c3ccccc3)ccc2O[C@@H](C)CCCCO[C@H]1CN(C)Cc1ccc(Cl)c(Cl)c1,94*,/,/,/,/,34[16.7 µM]
COc1ccc(NC(=O)Cn2nnc(C(=O)NCc3ccccc3)c2N)c(OC)c1,30,6,-2,64*,4,7
CC1=CC(C)(C)N2C(=O)C3(NCCc4c3[nH]c3ccccc43)c3cc(C)cc1c32 (stereo not given),88*,-9,/,-2,32,17
COc1cccc(NC(=O)N[C@H]2C=C[C@H](CC(=O)Nc3ccccc3)O[C@@H]2CO)c1,5,/,/,/,/,13[16.7 µM]
COc1ccc2c3c([nH]c2c1)[C@H](CO)N(CC1CCOCC1)CC31CN(C(=O)c2ccc(F)cc2)C1,/,/,/,/,/,-1[16.7 µM]
CNC(=S)N1N=C(c2cccs2)CC1c1ccc(F)cc1 (stereo not given),-12,2,-3,50*,6,-3
Cc1ccccc1CS(=O)(=O)c1nnc([C@H](Cc2ccccc2)NC(=O)OC(C)(C)C)o1,/,-19,15,7,95*,/
Cc1ccc(S(=O)(=O)Nc2ccc3c(c2)C(=O)N([C@@H](C)CO)C[C@H](C)[C@@H](CN(C)S(=O)(=O)c2ccc(C)cc2)OCCCC[C@H](C)O3)cc1,61*,/,/,/,/,-46[16.7 µM]
c1ccc2c(c1)OCC(CNc1ncnc3sccc13)O2 (stereo not given),-5,-4,-1,19,67,57*
COc1ccc(-c2cc(-c3ccccc3)c(C#N)c(S(C)=O)n2)cc1 (stereo not given),76*,23,-1,11,2,-84
O=C(N[C@@H]1CC[C@H](CCn2cc(C3(O)CCCC3)nn2)O[C@H]1CO)C1CCCCC1,0,/,/,/,/,2[16.7 µM]
SMILES,PAX8 inh HTS,Glyco luc inh,NSD2 inh,LMP1 NFkB inh,Shn3 inh set2,Env fusion inh
C=CCN1C(=S)CC(c2ccccc2)=Nc2ccccc21,24,0,-2,9,11,92*
CC(C)CC#Cc1cnc2c(c1)C(=O)N([C@H](C)CO)C[C@@H](C)[C@@H](CN(C)C(=O)c1ccc(F)cc1)O2,/,/,/,/,/,26[16.7 µM]
Cc1ccc(-c2ccc3c(c2)O[C@@H](CN(C)Cc2ccccc2)[C@H](C)CN([C@@H](C)CO)S3(=O)=O)cc1,/,/,/,/,/,24[16.7 µM]
O=C(N(c1ccccn1)c1ccccn1)C12CC3CC(CC(Cl)(C3)C1)C2,18,0,1,0,5,73*
O=C(C1CCC1)N1C[C@@H]2[C@H](c3ccccc31)[C@H](CO)N2S(=O)(=O)c1ccccc1,-7,/,/,/,/,/
CCOC(=O)c1c(NC(C)=O)sc2c1CCN(Cc1ccccc1)C2,-3,-2,/,0,-4,1
CO[C@H]1CN(C)C(=O)c2ccc(NS(=O)(=O)c3cccc(F)c3)cc2OC[C@H](C)N(C(=O)Cc2cccnc2)C[C@H]1C,-17,/,/,/,/,/
COc1ccc(OC)c(C(=O)/C=C/c2cccnc2)c1,72*,1,2,13,-19,11
CO[C@H]1CN(C)C(=O)c2cc(NC(=O)NC3CCCC3)ccc2OC[C@@H](C)N(CC2CC2)C[C@@H]1C,-1,/,/,/,/,/
CCOC(=O)/C(=C/c1ccc(OC(F)F)cc1)C1=Nn2c(nnc2-c2ccc(Cl)cc2)SC1,-27,16,0,16,95*,-210
O=C(CN(c1ccc(Cl)cc1)S(=O)(=O)c1ccc(Cl)c([N+](=O)[O-])c1)NCCc1ccccc1,79*,0,-3,9,36,13
O=C(C1CCN(S(=O)(=O)N2CCCC2)CC1)N1CCCCC1,/,3,0,-2,11,-26
NC(=S)N/N=C\c1c2ccccc2cc2ccccc12,9,12,-2,-55,-15,-44
CCCNC(=O)[C@H]1[C@H](CO)[C@H]2Cn3c(ccc(-c4ccccc4F)c3=O)[C@@H]1N2S(C)(=O)=O,-4,/,/,/,/,/
Cc1cccc(Nc2nc(N)nc(CCl)n2)c1C,125*,-1,2,/,-11,23
C[C@@H]1CN([C@H](C)CO)C(=O)Cc2cc(NC(=O)Cc3ccccc3)ccc2O[C@@H]1CN(C)Cc1ccc(C(F)(F)F)cc1,86*,/,/,/,/,16[16.7 µM]
O=C(Nc1ccc(Cl)c(S(=O)(=O)N2CCOCC2)c1)c1cn2ccccc2n1,-9,3,-3,-2,-22,13
CCSc1ccc([C@@H]2[C@@H]3C(=O)N(CC)C(=O)[C@@H]3[C@]3(C(=O)OC)CCCCN23)cc1,0,7,/,-9,9,63*
C[C@H]1CCCCO[C@H](CN(C)CC2CCCCC2)[C@@H](C)CN([C@@H](C)CO)C(=O)c2cc(NC(=O)Nc3ccccc3)ccc2O1,69*,/,/,/,/,-6[16.7 µM]
O=C(COC(=O)c1ccco1)Nc1cccc(S(=O)(=O)N2CCCCC2)c1,6,2,-2,-8,-8,/
CCCNC(=O)N1CC2(CCN(C(=O)c3cccnc3)CC2)c2c([nH]c3cc(OC)ccc23)[C@H]1CO,/,/,/,/,/,-6[16.7 µM]
